PLK1 PBD inh = inhibitors of human PLK1 polo-box domain binding. P53350. Plk1 PBD binding of FITC phosphopeptide, fluorescence polarization. Potency, µM, actives largely listed as inhibitors. actives 2.8% (n = 360,000); note: series mostly up to about 57 µM; nearly all actives have a fitted effect of over 65% in size
VDR inh = blocks the human vitamin D receptor | P11473 | VDR-SRC2-3 peptide fluorescence polarization, 2 h | Potency, µM, actives largely listed as inhibitors | actives 0.93% (n = 400,000) | AID 504847
Target sequence (P11473 whole entry, looked up): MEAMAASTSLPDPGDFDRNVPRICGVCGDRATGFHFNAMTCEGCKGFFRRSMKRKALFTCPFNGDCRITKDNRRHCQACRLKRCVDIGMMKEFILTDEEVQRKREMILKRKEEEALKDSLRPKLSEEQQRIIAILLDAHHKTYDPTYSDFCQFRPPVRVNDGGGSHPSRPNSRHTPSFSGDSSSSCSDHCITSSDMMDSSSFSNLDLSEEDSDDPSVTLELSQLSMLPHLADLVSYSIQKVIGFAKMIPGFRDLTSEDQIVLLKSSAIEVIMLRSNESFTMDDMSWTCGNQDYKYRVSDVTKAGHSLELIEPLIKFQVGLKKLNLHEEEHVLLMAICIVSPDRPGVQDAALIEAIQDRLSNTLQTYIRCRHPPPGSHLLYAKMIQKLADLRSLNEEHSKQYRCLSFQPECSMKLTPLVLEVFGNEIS
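The screen uses fluorescence polarization to detect compounds that interfere with recruitment of the SRC2-3 coactivator peptide to VDR; plates are read after 2 h at room temperature.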
Sfp inh = blocks B. subtilis Sfp PPTase activity; AID 1490; Biochemical Sfp PPTase activity, qHTS; Q9F4F7; actives 3.5% (n = 310,000); Potency, µM, actives largely listed as inhibitors;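 note: the enzyme is Sfp with the accession as filed and its product quenches rhodamine fluorescence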
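Step 1, compound plus 15 nM Sfp-PPTase, 15 min, room temperature. Step 2, add rhodamine-CoA (5 uM) and BHQ-2-YbbR (12.5 uM). Step 3, read 525/598 nm fluorescence at 0 and 30 min.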
Tau FP inhib = inhibitors of human tau fibril formation; P10636; K18 P301L tau heparin fibrillization, Alexa594 FP, 6 h; Potency, µM (doses to about 57.7 µM), usual class: inhibitors; actives 0.39% (n = 280,000); note: nearly all actives have a fitted effect of over 55% in size
Target sequence (P10636 561-689 P618L limits assumed): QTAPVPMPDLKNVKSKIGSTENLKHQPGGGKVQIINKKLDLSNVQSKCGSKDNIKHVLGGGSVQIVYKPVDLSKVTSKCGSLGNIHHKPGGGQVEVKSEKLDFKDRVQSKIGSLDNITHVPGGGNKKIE
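Human K18 P301L fragment (15 uM unlabeled plus 0.24 uM Alexa 594-labeled) in 100 mM sodium acetate pH 7 with compound, aggregation induced by 20 uM heparin for 6 hr at 37 C. ThT (30 uM) added for 1 hr, then Alexa 594 FP read.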
Tau ThT inhib = blocks human tau fibril formation measured by thioflavin T; P10636; recombinant tau K18 P301L, heparin-induced fibrillization, ThT fluorescence; Potency, µM (doses to about 57.4 µM), hits mostly inhibitors; actives 2.1% (n = 270,000); note: nearly all actives have a fitted effect of over 55% in size
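Recombinant human tau K18 fragment […] carrying P301L, 15 uM unlabeled plus 0.24 uM Alexa 594-labeled, was fibrillized with 20 uM heparin in 100 mM sodium acetate pH 7 for 6 hr at 37 C; 30 uM ThT fluorescence read after 1 hr.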
Tau fluor cs = counter-screen for tau fibril formation inhibitors. tau K18 P301L Alexa594 fluorescence, heparin fibrillization. Potency, µM (series often up to 57.7 µM). actives 0.93% (n = 280,000). AID 1463; note: nearly all actives have a fitted effect of over 55% in size
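Human tau K18 P301L (15 uM unlabeled, 0.24 uM Alexa 594-labeled) in 100 mM sodium acetate pH 7 with 20 uM heparin, 6 hr at 37 C. ThT 30 uM added, 1 hr ambient; Alexa 594 FP and total fluorescence read at 555/632 nm.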
Hits are given with their value; – = inactive; ? = inconclusive; · = not tested or not shown; ! = not confirmed by another sample; [ ] = remark or other dose. The list is not random: actives were taken first. Their share in the collection is about 6%. Calls come from the whole dose curve; as a rule, active = well fitted curve in the direction sought with a large enough effect; inconclusive = small, poorly fitted or top-dose-only effect, or another doubt; inactive = no such curve, though single readings can be large; an effect the other way counts as inactive or inconclusive.

SMILES | PLK1 PBD inh | VDR inh | Sfp inh | Tau FP inhib | Tau ThT inhib | Tau fluor cs
CCN(CCCNC(=O)c1cc2cc3cc(C)ccc3nc2s1)c1cccc(C)c1 | · | – | · | – | ? | 7.94µM[quencher]
COc1ccccc1Nc1ncc(-c2cccs2)s1 | ? | ? | – | – | 14µM | 16µM[quencher]
O=C(NC(c1ccccc1)c1ccccc1)c1ccc(=O)[nH]n1 | 23.8µM | – | – | – | – | –
COc1ccccc1NS(=O)(=O)c1cc(NC(=O)C2CC2)ccc1N1CCOCC1 | · | · | – | – | – | ?
Cc1csc(SCc2nnc(-c3ccccc3Br)o2)n1 | – | – | – | – | ? | –
CC(=O)c1ccc(OCC(O)CN2CCN(Cc3ccc4c(c3)OCO4)CC2)cc1 (stereo not given) | 27µM | ? | 89µM! | – | – | –
CC(C)(C)OC(=O)N[C@@H](Cc1ccccc1)c1nnc(SCC(N)=O)o1 | – | – | – | – | – | –
O=C(CN1C(=O)CSc2ccc(S(=O)(=O)N3CCCC3)cc21)NCc1ccc(F)cc1Cl | · | – | · | – | – | –
Cc1ccc(C(=O)C=CC=Cc2ccccc2)cc1 | – | · | · | · | · | ·
CC(Sc1nc(-c2ccccc2)cc(C(F)(F)F)n1)C(=O)Nc1sc2c(c1C#N)CCC2 (stereo not given) | 23.8µM | – | – | – | – | –
S=C(c1ccc2c(c1)OCO2)N1CCN(c2cccc(Cl)c2)CC1 | 9.5µM | ? | · | · | · | ·
CC(C)C(NC(=O)c1ccccc1F)C(=O)NCc1ccccc1 (stereo not given) | 27µM | ? | – | · | · | ·
CCC(C)(C)n1nnnc1C(c1cc2cc(C)cc(C)c2[nH]c1=O)N1CCN(Cc2ccc3c(c2)OCO3)CC1 (stereo not given) | – | – | 63.1µM | – | – | –
CC(C)C[C@@H](CNCC(=O)[C@H](Cc1ccccc1)NC(=O)c1[nH]cnc1C(=O)N[C@H](CN)CC(C)C)NC(=O)c1nc[nH]c1C(=O)N[C@@H](CC(=O)O)C(=O)O | 34µM | ? | · | · | · | ·
CC(=O)N(CC(O)CN(C(C)=O)c1c(I)c(C(=O)NC[C@@H](O)CO)c(I)c(C(=O)NC[C@@H](O)CO)c1I)c1c(I)c(C(=O)NC[C@@H](O)CO)c(I)c(C(=O)NC[C@@H](O)CO)c1I | · | – | – | · | · | ·
CCc1oc2ccccc2c1C(=O)c1cc(Br)c(O)c(Br)c1 | 8.44µM | 50.1µM! | – | – | ? | ?
COc1ccc(-c2csc(NC(=O)CCNC(=O)c3ccco3)n2)cc1 | – | · | · | · | · | ·
CC(=O)Nc1cccc(-c2nc3ccccc3[nH]2)c1 | – | – | – | – | – | –
CCC(C)NC(=O)c1cn(-c2cccc(C)n2)cn1 (stereo not given) | – | – | – | – | – | –
NC(=NCc1ccc(Cl)cc1Cl)NC(=O)c1nc(Cl)c(N)nc1N | · | – | 25µM | – | ? | –
CC1CCCC(C)N1C(=O)COC(=O)c1cc([N+](=O)[O-])ccc1N1CCOCC1 (stereo not given) | – | – | · | · | · | ·
CCNC(=O)/C(C#N)=C/c1c(N2CCN(c3ccc(OC)cc3)CC2)nc2c(C)cccn2c1=O | 24µM | ? | – | · | · | ·
Cn1c(SCC(=O)N/N=C/c2ccco2)nc2ccccc21 | – | – | – | – | – | –
Cc1ccc(N=N/C(=C\O)C(=O)c2ccncc2)cc1 | – | – | – | – | 28µM | –
Cc1cc(C)n(-c2nc(C)nc(N)n2)n1 | 12µM | – | – | – | – | –
SMILES | PLK1 PBD inh | VDR inh | Sfp inh | Tau FP inhib | Tau ThT inhib | Tau fluor cs
CCOc1ccc(/C=N/n2c(COc3ccccc3)n[nH]c2=S)cc1OC | ? | – | 56µM | · | · | ·
COc1cc(OC)cc(-c2noc([C@@H]3O[C@H](CO)[C@@H](O)[C@H]3O)n2)c1 | – | · | · | · | · | ·
CCc1nc2c(OCc3ccc(F)c(F)c3)cccn2c1N(C)C(=O)c1ccncc1 | – | · | · | · | · | ·
COc1ccc(C(=O)NC(=S)Nc2ccc(N3CCCC3)cc2)cc1 | – | – | – | – | ? | –
O=C1NC(=S)/C(=C\c2ccc(-c3ccccc3Cl)o2)S1 | 13µM | – | 50µM | ? | 7.9µM | ?
CCOC(=O)c1sc(NC(=S)NC(=O)CC(C)C)cc1C | 27µM | – | ? | – | ? | ?
Cc1ccc(OCc2nn3c(-c4ccco4)nnc3s2)cc1 | – | – | – | – | ? | –
CCCCCCN1CCN(C2CN(Cc3ccc(F)cc3)S(=O)(=O)C2)CC1 (stereo not given) | – | · | · | · | · | ·
Cc1nc(-c2cn[nH]c2-c2ccc(O)cc2O)cs1 | – | – | – | – | – | –
O=C1OC(C2=CCCCC2)=NC12CC2 | · | · | – | –[11.6 µM] | –[11.5 µM] | –[11.6 µM]
CCOC(=O)[C@H]1[C@H]2COc3ccc(Br)cc3[C@@H]2N2C(=O)c3ccc(Cl)cc3NC(=O)[C@@]12C | – | – | · | · | · | ·
Cc1ccc(/C=C2\SC(=S)N(Cc3ccccc3)C2=O)o1 | – | – | ? | ? | 16µM | ?
COc1cc(Cl)c(C)cc1NC(=O)CSc1cc(=O)n(C)c2cc(Cl)ccc12 | · | – | · | – | ? | –
O=C(O)c1cc2c([nH]c1=O)CCCC2 | – | – | – | – | – | –
CCOC(=O)NC1(NCC(C)C)Oc2ccccc2O1 | – | – | 79µM | – | ? | ?
Cc1ccc(C)c2c1c1ccccc1n2C | – | – | – | – | ? | –
C=CCSSSCC=C | · | 25µM | 40µM | – | – | –
O=C(NNC(=O)c1ccncc1)Nc1cc(Cl)ccc1Cl | – | – | · | · | · | ·
COc1ccc(NCC(=O)N/N=C/C=C\c2ccccc2)cc1 | – | – | – | – | – | –
Cc1ccc2oc(C(=O)N3CCN(c4cccc(C)n4)CC3)c(C)c2c1 | 27µM | ? | – | · | · | ·
O=S(=O)(c1ccc(Br)cc1)c1nc(-c2cccs2)oc1SCc1ccc(F)cc1 | · | – | · | – | – | –
CC(=O)c1coc2c1cc(O)c1ccccc12 | – | – | – | – | ? | –
CNc1ccccc(-c2ccc3ccccc3n2)c1=O | – | – | 56µM | – | – | –
NCCC[C@@H](CC(=O)N[C@@H]1CCCC[C@H]1C(=O)N[C@H](CC(=O)N[C@@H](CCC(=O)O)CC(=O)O)Cc1c[nH]c2ccccc12)NC(=O)C[C@H](Cc1ccccc1)NC(=O)[C@@H]1CNCC[C@H]1N | · | – | – | – | – | –
O=S(=O)(O)c1cc(O)c2c(O)c(N=Nc3cc(Cl)ccc3O)c(S(=O)(=O)O)cc2c1 | 24µM | ? | ? | · | · | ·
Cc1ccccc1CN1CCN(CC2CC3C=CC2C3)CC1 (stereo not given) | – | – | 79.4µM | – | – | –
Cc1cc(C)nc(-n2nc(C)c3c2NC(=O)CC3c2ccccc2OC(C)C)n1 (stereo not given) | · | – | · | – | – | –

Compound activity as filed in PubChem BioAssay.
